Out of some 39,000 compounds screened, about 3,300 (8.5%) were called active. The list comes from a sample in which actives are over-represented; it also holds similar structures and randomly drawn compounds.

This experiment deals with HepG2. Put plainly: cytotoxicity call (relative viability < 0.9). The settings on record: 10 µM.
Consider `Clc1ccc(CCC(Cn2ccnc2)Sc2c(Cl)cccc2Cl)cc1` (stereo not given), for which the cytotoxicity call was “inactive”.

Turning to `C=C(/C=C\CNS(=O)(=O)c1ccc(C)cc1)[C@H](O)[C@H]1CCCN1S(=O)(=O)c1ccccc1[N+](=O)[O-]`, the cytotoxicity call was “inactive”.

As to `C[C@@H]1CN([C@@H](C)CO)C(=O)c2cc(NC(=O)Nc3ccc(F)cc3)ccc2O[C@@H](C)CCCCO[C@H]1CN(C)Cc1ccccc1`, the cytotoxicity call was “active”.

For the molecule `Cc1ccc(S(=O)(=O)N(C)C[C@@H]2OCCCC[C@@H](C)Oc3ccc(NC(=O)c4ccccc4)cc3C(=O)N([C@@H](C)CO)C[C@H]2C)cc1`, the cytotoxicity call is “inactive”.

For the molecule `CC(C)(C)[S@](=O)N1Cc2cc(C(=O)N3CCc4ccccc4C3)nc(-c3cccc(-c4cccnc4)c3)c2[C@@H]1CCO`, the cytotoxicity call is “inactive”.

Turning to `Cc1cccc(N2CCC(N)CC2)c1`, the cytotoxicity call was “inactive”.

Regarding `C[C@H](CO)N1C[C@H](C)[C@H](CN(C)C(=O)Nc2cc(F)ccc2F)Oc2cc(/C=C/c3ccccc3)ccc2S1(=O)=O`, the cytotoxicity call was “inactive”.

For `C[C@@H]1COC(=O)[C@@H](Cc2ccc(F)cc2)CCC=CC[C@@H](CC(=O)N[C@H](CO)Cc2ccccc2)C(=O)N1`, the cytotoxicity call is “inactive”.

In the case of `C=CCC[C@@H](Cc1ccc(F)cc1)C(=O)OC[C@@H](NC(=O)[C@@H](CC=C)CC(=O)N(CCO)Cc1ccccc1)C(C)(C)C`, the cytotoxicity call was “inactive”.

For the molecule `C[C@H](CO)N1C[C@H](C)[C@H](CN(C)C(=O)Nc2ccc(C(F)(F)F)cc2)Oc2c(NC(=O)c3nc4ccccc4s3)cccc2C1=O`, the cytotoxicity call is “inactive”.

Regarding `C[C@@H]1CCCCO[C@@H](CN(C)S(=O)(=O)c2ccc(Cl)cc2)[C@H](C)CN([C@H](C)CO)C(=O)c2cc(NS(=O)(=O)c3ccccc3)ccc2O1`, the cytotoxicity call is “active”.

On to `C[C@H](CO)N1C[C@H](C)[C@@H](CN(C)C(=O)Nc2cccc3ccccc23)Oc2ccc(NC(=O)Nc3ccc(C(F)(F)F)cc3)cc2C1=O`, for which the cytotoxicity call is “inactive”.

Turning to `O=C1O[C@H](c2ccccc2)[C@H](c2ccccc2)N2[C@H]1[C@@H](C(=O)O)[C@]1(C(=O)Nc3ccc(C#CC4=CCCCC4)cc31)[C@H]2c1ccccc1OCCO`, the cytotoxicity call was “active”.

For the molecule `C[C@@H]1CN([C@H](C)CO)C(=O)c2cc(NC(=O)CCC(F)(F)F)ccc2O[C@@H](C)CCCCO[C@@H]1CN(C)Cc1ccc(Cl)c(Cl)c1`, the cytotoxicity call is “active”.

With `Cc1ccc(S(=O)(=O)NCC[C@H]2CC[C@@H](NS(=O)(=O)c3ccccc3Cl)[C@@H](CO)O2)cc1`, the cytotoxicity call is “inactive”.

For the molecule `C[C@H](CO)N1C[C@H](C)[C@@H](CN(C)Cc2ccc(Oc3ccccc3)cc2)Oc2ccc(NC(=O)NC3CCCCC3)cc2C1=O`, the cytotoxicity call is “active”.

Take `O=C(C[C@@H]1C[C@H]2c3cc(NC(=O)C4CCOCC4)ccc3O[C@H]2[C@H](CO)O1)NCc1ccc(Cl)cc1`: the cytotoxicity call was “inactive”.

On to `C[C@H](CO)N1C[C@H](C)[C@H](CN(C)S(=O)(=O)c2ccc(Cl)cc2)Oc2ccc(N(C)C)cc2CC1=O`, for which the cytotoxicity call is “active”.

Take `COc1ccc(S(=O)(=O)Nc2cccc3c2O[C@@H](CN(C)C(=O)Nc2cccc4ccccc24)[C@H](C)CN([C@@H](C)CO)C3=O)cc1`: the cytotoxicity call is “active”.

For the molecule `C[C@@H]1CN([C@H](C)CO)C(=O)c2cccc(NS(C)(=O)=O)c2O[C@@H]1CN(C)C(=O)Nc1ccc2c(c1)OCO2`, the cytotoxicity call is “inactive”.

As to `COc1ccc(NC(=O)N(C)C[C@@H]2OCCCC[C@@H](C)Oc3ccc(NC(=O)CCC(F)(F)F)cc3C(=O)N([C@@H](C)CO)C[C@H]2C)cc1`, the cytotoxicity call is “inactive”.

Turning to `Cc1noc(C)c1S(=O)(=O)N(C)C[C@H]1OCCCC[C@H](C)Oc2ccc(NC(=O)Nc3ccc(C(F)(F)F)cc3)cc2C(=O)N([C@H](C)CO)C[C@H]1C`, the cytotoxicity call is “inactive”.

For `C[C@H](CO)N1C[C@H](C)[C@@H](CN(C)Cc2ccc(C(=O)Nc3ccccc3N)cc2)Oc2ccc(NS(=O)(=O)c3ccc(Cl)cc3)cc2CC1=O`, the cytotoxicity call was “inactive”.

Take `Cc1ccc(S(=O)(=O)Nc2ccc3c(c2)C(=O)N([C@@H](C)CO)C[C@@H](C)[C@H](CN(C)Cc2ccc4c(c2)OCO4)OCCCC[C@H](C)O3)cc1`: the cytotoxicity call was “inactive”.

As to `C[C@@H]1CCCCO[C@H](CN(C)S(=O)(=O)c2ccc(Cl)cc2)[C@H](C)CN([C@@H](C)CO)C(=O)c2cc(NC(=O)CCC(F)(F)F)ccc2O1`, the cytotoxicity call is “inactive”.

Turning to `C[C@@H]1CCCCO[C@@H](CN(C)C(=O)c2ccccc2)[C@@H](C)CN([C@@H](C)CO)C(=O)c2cc(NS(=O)(=O)c3ccc(Cl)cc3)ccc2O1`, the cytotoxicity call was “inactive”.

Regarding `Cc1ccc(S(=O)(=O)N2C[C@@H](O)COC[C@H]3O[C@H](CC(=O)NCc4ccc(Cl)c(Cl)c4)CC[C@@H]32)cc1`, the cytotoxicity call was “inactive”.

For the molecule `COc1ccc(S(=O)(=O)N(C)C[C@@H]2OCCCC[C@H](C)Oc3ccc(NC(=O)NC4CCCCC4)cc3C(=O)N([C@@H](C)CO)C[C@H]2C)cc1`, the cytotoxicity call was “inactive”.

Regarding `Cc1noc(C)c1S(=O)(=O)N(C)C[C@H]1Oc2ccc(NC(=O)CCC(F)(F)F)cc2CC(=O)N([C@@H](C)CO)C[C@@H]1C`, the cytotoxicity call is “inactive”.

Turning to `C[C@@H]1CN([C@H](C)CO)C(=O)Cc2cc(NC(=O)Nc3ccc(F)cc3)ccc2O[C@H]1CN(C)C(=O)Nc1cccc2ccccc12`, the cytotoxicity call was “inactive”.

As for `CO[C@H]1CN(C)C(=O)c2ccc(NC(=O)NC(C)C)cc2OC[C@@H](C)N(Cc2ccc(-c3ccccn3)cc2)C[C@@H]1C`, the cytotoxicity call is “inactive”.

Regarding `C[C@@H]1CCCCO[C@@H](CN(C)S(=O)(=O)c2ccc(F)cc2)[C@@H](C)CN([C@@H](C)CO)C(=O)c2cc(NC(=O)Nc3cccc4ccccc34)ccc2O1`, the cytotoxicity call was “inactive”.

As for `c1cnc2c(c1)OCCN2`, the cytotoxicity call was “inactive”.

Turning to `C[C@@H]1CN([C@H](C)CO)C(=O)c2cc(NC(=O)Nc3ccccc3)ccc2O[C@@H](C)CCCCO[C@H]1CN(C)C(=O)Cc1ccccc1`, the cytotoxicity call was “inactive”.

Take `C[C@H](CO)N1C[C@H](C)[C@@H](CN(C)Cc2ccc3c(c2)OCO3)OCCCC[C@H](C)Oc2ccc(NC(=O)NC3CCCCC3)cc2C1=O`: the cytotoxicity call was “inactive”.

Take `O[C@@H]1[C@@H](O)[C@H](Nc2ccccc2)OC[C@H]1O`: the cytotoxicity call was “inactive”.

Regarding `O=C(OCC1OC(OC(=O)c2cc(O)c(O)c(OC(=O)c3cc(O)c(O)c(O)c3)c2)C(OC(=O)c2cc(O)c(O)c(OC(=O)c3cc(O)c(O)c(O)c3)c2)C(OC(=O)c2cc(O)c(O)c(OC(=O)c3cc(O)c(O)c(O)c3)c2)C1OC(=O)c1cc(O)c(O)c(OC(=O)c2cc(O)c(O)c(O)c2)c1)c1cc(O)c(O)c(OC(=O)c2cc(O)c(O)c(O)c2)c1` (stereo not given), the cytotoxicity call was “active”.

For `COc1ccc(CNC(=O)C[C@H]2C[C@H]3c4cc(NC(=O)NC5CCCC5)ccc4O[C@H]3[C@H](CO)O2)cc1`, the cytotoxicity call is “inactive”.

For the molecule `COc1ccc([Si](C)(C)[C@@H]2[C@@H](CCn3cc([C@H](O)c4ccccc4)nn3)O[C@]3(C(=O)N(c4ccccc4)c4ccccc43)[C@H]2C)cc1`, the cytotoxicity call is “inactive”.

With `C[C@@H]1CN([C@H](C)CO)C(=O)c2cc(NC(=O)Nc3ccc(C(F)(F)F)cc3)ccc2O[C@@H](C)CCCCO[C@H]1CN(C)Cc1ccc2c(c1)OCO2`, the cytotoxicity call was “active”.

Consider `C[C@@H]1CN([C@@H](C)CO)C(=O)Cc2cc(NC(=O)Cc3ccccc3)ccc2O[C@H]1CN(C)S(=O)(=O)c1cccs1`, for which the cytotoxicity call was “inactive”.

As to `C[C@H]1CN([C@@H](C)CO)C(=O)c2cc(-c3ccc(C#N)cc3)cnc2O[C@@H]1CN(C)C(=O)Nc1ccc(C(F)(F)F)cc1`, the cytotoxicity call was “inactive”.

`CCC(=O)N[C@H]1CC[C@@H](CC(=O)OC)O[C@H]1CO`: the cytotoxicity call was “inactive”.

On to `CCS(=O)(=O)NCC[C@@H]1CC[C@@H](NS(=O)(=O)c2ccccc2C)[C@H](CO)O1`, for which the cytotoxicity call was “inactive”.

`C[C@@H]1CCCCO[C@@H](CN(C)C(=O)C2CCCCC2)[C@H](C)CN([C@@H](C)CO)C(=O)c2cc(NC(=O)c3ccncc3)ccc2O1`: the cytotoxicity call was “inactive”.

Take `COCCOC(=O)N1C(=O)[C@@]2(c3cc(C#CCNC(N)=O)ccc31)[C@H](C(=O)N1CCCCCCC1)[C@H]1C(=O)O[C@H](c3ccccc3)[C@H](c3ccccc3)N1[C@@H]2c1ccccc1OCCO`: the cytotoxicity call is “inactive”.

In the case of `CO[C@H]1CN(C)C(=O)c2cc(NS(=O)(=O)c3cn(C)cn3)ccc2OC[C@@H](C)N(Cc2cccc(F)c2)C[C@@H]1C`, the cytotoxicity call was “inactive”.

With `C[C@@H]1CN([C@H](C)CO)C(=O)Cc2cc(NC(=O)CCC(F)(F)F)ccc2O[C@H]1CN(C)Cc1ccc(C(=O)Nc2ccccc2N)cc1`, the cytotoxicity call was “inactive”.

In the case of `C[C@@H]1CN([C@@H](C)CO)C(=O)Cc2cc(NS(=O)(=O)c3cn(C)cn3)ccc2O[C@H]1CN(C)Cc1ccc2c(c1)OCO2`, the cytotoxicity call was “inactive”.

As for `N#Cc1ccc(O)c(O)c1`, the cytotoxicity call is “active”.

With `C[C@H](CO)N1C[C@H](C)[C@H](CN(C)C(=O)Nc2cccc3ccccc23)Oc2ccc(NS(=O)(=O)c3ccc(Cl)cc3)cc2CC1=O`, the cytotoxicity call was “inactive”.

As to `C[C@@H]1CN([C@H](C)CO)C(=O)Cc2cc(NS(=O)(=O)c3ccccc3)ccc2O[C@H]1CN(C)Cc1ccc(C(=O)O)cc1`, the cytotoxicity call is “inactive”.

On to `O=C(O)c1ccc(-c2ccccc2)cc1`, for which the cytotoxicity call was “inactive”.

As to `CCCNC(=O)C[C@@H]1CC[C@H]2[C@H](COc3ccc(NC(=O)c4ccc5c(c4)OCO5)cc3C(=O)N2C)O1`, the cytotoxicity call was “inactive”.

In the case of `O=C(C[C@@H]1C[C@@H]2c3cc(NC(=O)c4ccc5c(c4)OCO5)ccc3O[C@@H]2[C@H](CO)O1)NCCc1ccccc1`, the cytotoxicity call is “active”.

Regarding `COc1ccc(S(=O)(=O)Nc2ccc3c(c2)C(=O)N([C@H](C)CO)C[C@H](C)[C@@H](CN(C)S(=O)(=O)c2cccs2)O3)cc1`, the cytotoxicity call was “inactive”.

For `C[C@H](CO)N1C[C@H](C)[C@H](CN(C)Cc2ccc(-c3ccccc3)cc2)Oc2ccc(NS(=O)(=O)c3cccs3)cc2C1=O`, the cytotoxicity call is “inactive”.

For `COc1ccc(-c2cc(C(F)F)nn2-c2ccc(S(N)(=O)=O)cc2)cc1F`, the cytotoxicity call was “inactive”.

On to `C[C@H]1CN([C@@H](C)CO)C(=O)c2c(c3ccccc3n2C)-c2ccccc2CO[C@@H]1CN(C)C(=O)c1cc(Cl)cc(Cl)c1`, for which the cytotoxicity call is “inactive”.

Consider `O=C(C[C@@H]1CC[C@@H]2[C@H](COC[C@@H](O)CN2C(=O)Nc2ccc(Cl)cc2)O1)NCCc1ccncc1`, for which the cytotoxicity call is “inactive”.

Take `Cn1cnc(=N)c2[nH]cnc21`: the cytotoxicity call is “inactive”.

On to `COc1ccc2c3c(n(c2c1)C)[C@@H](CO)N(C[C@]13CCN(CC1)C(=O)c1cnccn1)C(=O)c1cnccn1`, for which the cytotoxicity call was “inactive”.

In the case of `C[C@@H]1CCCCO[C@H](CN(C)C(=O)Nc2cccc3ccccc23)[C@@H](C)CN([C@@H](C)CO)C(=O)c2cc(NC(=O)CCCN(C)C)ccc2O1`, the cytotoxicity call was “inactive”.

For `COc1ccc(CN(C)C[C@@H]2Oc3ccc(NC(=O)Nc4ccc(C(F)(F)F)cc4)cc3CC(=O)N([C@@H](C)CO)C[C@@H]2C)cc1`, the cytotoxicity call is “inactive”.

Consider `C[C@H](CO)N1C[C@H](C)[C@@H](CN(C)Cc2ccc(C(F)(F)F)cc2)Oc2ccc(NC(=O)CCC(F)(F)F)cc2CC1=O`, for which the cytotoxicity call was “inactive”.

Source of the values: the antibiotic and cytotoxicity screens of Wong et al. (2023).
